PubChem BioAssay AID743365 (National Center for Advancing Translational Sciences (NCATS), 2014)
Square brackets hold non-standard residues; d marks the D form. Peptide text beside a SMILES is read from it. Orn = NCCC[C@H](N)C(=O)O

Experiment: qHTS profiling of inhibitors of Plasmodium falciparum (DD2) proliferation (acoustic dispense)
Conditions: P. falciparum Dd2 in erythrocytes, SYBR Green DNA, 72 h; at 49.8 µM (top of the series) unless noted
Description: Plasmodium falciparum is a virulent malarial parasite that kills 1-2 million people worldwide each year. Transmitted by mosquitoes, the sporozoite form of the parasite enters the blood stream to infect hepatocytes, where they become merozoites that infect red blood cells (erythrocytes). Within erythrocytes, merozoites begin a […] cycle of growth and division, after which the parasite is released to infect new red blood cells. Gametocytes, which form within erythrocytes as well, circulate in the bloodstream and are ingested by the mosquito, thereby completing the life cycle. To profile malarial isolates for differential chemical responses and to identify inhibitors of malarial growth, an assay that measures P. falciparum growth and replication within erythrocytes was employed. This assay uses a DNA binding fluorescent dye (SYBR Green) to detect parasite DNA following cell lysis. Because mature erythrocytes lack DNA, only Plasmodium-derived DNA is detected.
The SYBR Green viability assay was adapted from a method described previously (Plouffe et al., 2008). For screening 3 ul culture medium was dispensed into 1536 well black clear bottom plates (Aurora Biotechnologies) using a Multidrop Combi (Thermo Fisher Scientific Inc.), 23 nL of compounds in DMSO were added by an acoustic dispenser (EDC Biosystems), and 5 ul of erythrocytes infected with P. falciparum (0.3% parasitemia, 2.5% hematocrit final concentration) were added. The plates were incubated at 37 C in a humidified incubator in 5% CO2 for 72 h, and 2 ul lysis buffer (20 mM Tris HCl, 10 mM EDTA, 0.16% saponin, 1.6% triton X, 10X SYBR Green I supplied as 10,000X […] by Invitrogen) was added to each well. The plates were mixed for 25 sec with gentle shaking and incubated overnight at room temperature in the dark. The following morning, fluorescence intensity at 485(14) nm excitation and 535(25) nm emission wavelengths was measured on an EnVision (Perkin Elmer) plate reader. Plate reads were normalized relative to the control inhibitor (0.29 uM artemisinin) and vehicle (DMSO) wells present on each plate and then corrected by an algorithm using vehicle-only control plates at the beginning and end of the compound plate stack.

| Compound | parasite growth, lower = inhibition |
| --- | --- |
| CCN(CC)CCCC(C)Nc1ccnc2cc(Cl)ccc12 (stereo not given) | -0.356% |
| COC1=C2C[C@@H](C)C[C@H](OC)[C@@H](O)[C@@H](C)C=C(C)[C@H](OC(N)=O)[C@@H](OC)C=CC=C(C)C(=O)NC(=CC1=O)C2=O | -0.39% |
| C[C@@H](Oc1ccc2[nH]nc(C=Cc3cnn(CCO)c3)c2c1)c1c(Cl)cncc1Cl | 1.14% |
| CCN(CC)Cc1cc(Nc2ccnc3cc(Cl)ccc23)ccc1O | 0.736% [at 23.2 µM] |
| COc1cc(NC(C)CCCN)c2ncccc2c1 (stereo not given) | -0.0889% |
| Cc1cn[nH]c1 | 23.6% |
| O[C@H](c1cc(C(F)(F)F)nc2c(C(F)(F)F)cccc12)[C@H]1CCCCN1 | 0.891% [at 23.2 µM] |
| CCCCCCOC(=O)C1(O)CC2OC1(C)n1c3ccccc3c3c4c(c5c6ccccc6n2c5c31)C(=O)NC4 (stereo not given) | 89.2% [at 1.88 µM] |
| CN(C)c1ccc(C(=C2C=CC(=[N+](C)C)C=C2)c2ccc(N(C)C)cc2)cc1 | 96.3% |
| CC(C)C[C@@H]1NC(=O)[C@H](CCCN)NC(=O)[C@H](C(C)C)NC(=O)[C@@H]2CCCN2C(=O)[C@@H](Cc2ccccc2)NC(=O)[C@H](CC(C)C)NC(=O)[C@H](CCCN)NC(=O)[C@H](C(C)C)NC(=O)[C@@H]2CCCN2C(=O)[C@@H](Cc2ccccc2)NC1=O (cyclo(V[Orn]L[dF]PV[Orn]L[dF]P)) | 0.52% |
| COc1ccc2nc3cc(Cl)ccc3c(Nc3cc(CN4CCCC4)c(O)c(CN4CCCC4)c3)c2n1 | 0.653% |
| CCc1nc(N)nc(N)c1-c1ccc(Cl)cc1 | 79.6% |
| CO[C@H]1C=CC=C(C)C(=O)NC2=CC(=O)C(NCCN(C)C)=C(C[C@@H](C)C[C@H](OC)[C@@H](O)[C@@H](C)C=C(C)[C@@H]1OC(N)=O)C2=O | -1.01% |
| Cn1cc(C2=C(c3c4n(c5ccccc35)CCC(CN)C4)C(=O)NC2=O)c2ccccc21 (stereo not given) | 2.27% |
| COC(=O)c1ccc2c(C(=Nc3ccc(N(C)C(=O)CN4CCN(C)CC4)cc3)c3ccccc3)c(O)[nH]c2c1 | 14.8% |
| CC(C)[C@H](C(=O)Nc1ccc(C(=O)NO)cc1)c1ccccc1 | 0.408% |
| C=C[C@@H]1CN2CCC1C[C@@H]2C(O)c1ccnc2ccc(OC)cc12 (stereo not given in full) | 1.83% |
| CCCCN(CCCC)CC(O)c1cc(Cl)cc2c1-c1ccc(Cl)cc1C2=Cc1ccc(Cl)cc1 (stereo not given) | -0.158% |
| CC(C=CC(=O)NO)=C[C@@H](C)C(=O)c1ccc(N(C)C)cc1 | -0.545% |
| Clc1ccc2c(N3CCN(CCCN4CCN(c5ccnc6cc(Cl)ccc56)CC4)CC3)ccnc2c1 | -0.434% [at 23.2 µM] |

| Compound | parasite growth, lower = inhibition |
| --- | --- |
| CO[C@H]1C=CO[C@@]2(C)Oc3c(C)c(O)c4c(O)c(c(C=NN5CCN(C)CC5)c(O)c4c3C2=O)NC(=O)C(C)=CC=C[C@H](C)[C@H](O)[C@@H](C)[C@@H](O)[C@@H](C)[C@H](OC(C)=O)[C@H]1C | -0.189% [at 16.5 µM] |
| Cn1c(=O)n(-c2ccc(C(C)(C)C#N)cc2)c2c3cc(-c4cnc5ccccc5c4)ccc3ncc21 | 1% |
| C[C@H]1Cc2c([nH]c3cc(Cl)c(F)cc23)[C@@]2(N1)C(=O)Nc1ccc(Cl)cc12 | -0.794% |
| Cc1ccc([N+](=O)[O-])cc1S(=O)(=O)N(C)N=Cc1cnc2ccc(Br)cn12 | 6.06% |
| C=C[C@@H]1CN2CC[C@@H]1C[C@H]2[C@H](O)c1ccnc2ccc(OC)cc12 | 0.438% |
| C[C@H]1c2cccc(O)c2C(O)=C2C(=O)[C@]3(O)C(O)=C(C(N)=O)C(=O)[C@@H](N(C)C)[C@@H]3[C@@H](O)[C@@H]21 | 1.85% |
| CC(=O)Nc1nc(C)c(-c2ccc(Cl)c(S(=O)(=O)NCCO)c2)s1 | -0.252% |
| CC[C@H]1CN2CCc3cc(OC)c(OC)cc3[C@H]2C[C@@H]1C[C@@H]1NCCc2cc(OC)c(OC)cc21 | 0.111% |
| CC[C@]1(O)C[C@H]2CN(CCC3=c4ccccc4=N[C]3[C@@](C(=O)OC)(c3cc4c(cc3OC)N(C)[C@H]3[C@@](O)(C(N)=O)[C@H](O)[C@]5(CC)C=CCN6CC[C@]43[C@@H]65)C2)C1 | 3.44% |
| CO[C@H]1O[C@@H]2O[C@@]3(C)CC[C@@H]4[C@@H](C)CC[C@@H]([C@H]1C)[C@@]24OO3 | -0.475% |
| C1CCC(C(CC2CCCCN2)C2CCCCC2)CC1 (stereo not given) | 0.0319% |
| CN(Cc1cnc2nc(N)nc(N)c2n1)c1ccc(C(=O)N[C@@H](CCC(=O)O)C(=O)O)cc1 | -0.378% |
| C#Cc1cccc(Nc2ncnc3cc(OC)c(OCCCCCCC(=O)NO)cc23)c1 | -0.648% |
| O=C1c2ccccc2-[n+]2ccc3c([nH]c4ccccc43)c21 | 2.4% |
| COc1ncc(-c2ccc3nccc(-c4ccnnc4)c3c2)cc1NS(=O)(=O)c1ccc(F)cc1F | -0.286% |
| CO[C@@H]1C(N(C)C(=O)c2ccccc2)C[C@H]2O[C@]1(C)n1c3ccccc3c3c4c(c5c6ccccc6n2c5c31)C(=O)NC4=O (stereo not given in full) | 10.1% |
| C=CCNc1c(O)cc2c(O)c1C[C@@H](C)C[C@H](OC)[C@@H](O)[C@@H](C)C=C(C)[C@H](OC(N)=O)[C@@H](OC)C=CC=C(C)C(=O)N2 | -0.701% |
| CC[C@@]1([C@@H]2O[C@@H]([C@H]3O[C@@](O)(CO)[C@H](C)C[C@H]3C)C[C@H]2C)CC[C@H]([C@]2(C)CC[C@]3(C[C@H](O)[C@@H](C)[C@@H]([C@@H](C)[C@@H](OC)[C@H](C)C(=O)O)O3)O2)O1 | -0.231% [at 23.2 µM] |
| CC(=NNC(=S)N1CCC1)c1ccccn1 | -0.523% |
| CCCC[C@@H]1C[C@@H](C(=O)NC([C@H](C)Cl)[C@H]2O[C@H](S)[C@H](O)[C@@H](O)[C@@H]2O)N(C)C1 (stereo not given in full) | 20.5% |
